# Source: the OligoGym collection
# Key:
# Assay in all cases: pooled miR-30 sensor sort-seq; sequence = guide strand
# Conditions in all cases: shRNA
# ABHD8 = target: ABHD8
# ACTL6A = target: ACTL6A
# ACSL3 = target: ACSL3
# ACSM5 = target: ACSM5
# ACSM2B = target: ACSM2B
# ACSM2A = target: ACSM2A
# ADAD1 = target: ADAD1
# ADAM19 = target: ADAM19
# ADCYAP1 = target: ADCYAP1
# ADD2 = target: ADD2
# ADC = target: ADC
# Note: reference of the scale not given here.
sequence,measurement,setting,value
TTTAACAGCTGCTTCTCCTTGG,sensor-assay potency score (higher = more potent),ABHD8,0.506
TTTTCCACCAGCAACCGCCCAT,sensor-assay potency score (higher = more potent),ABHD8,-0.43
TAGTAATAAAGTCTCCAGCAAG,sensor-assay potency score (higher = more potent),ACTL6A,-1.21
TTTTCTTGTCTTGACTCGGAGA,sensor-assay potency score (higher = more potent),ACSL3,-0.78
TTTTTCTTGTCTTGACTCGGAG,sensor-assay potency score (higher = more potent),ACSL3,-0.445
TTGATCACATCGTCGTTTCTTC,sensor-assay potency score (higher = more potent),ACSM5,0.51
TTGGCTGCTGTCTTGTCGGGAT,sensor-assay potency score (higher = more potent),ACSM2B,-0.364
TAACCTGTACATCATAACAGGA,sensor-assay potency score (higher = more potent),ACSM2B,-0.501
TAAACTGGAAATACCCATCTTC,sensor-assay potency score (higher = more potent),ACSM2B,0.528
TAACTTTGGCATCAACTCGGGG,sensor-assay potency score (higher = more potent),ACSM5,-0.74
TTTCTCAGACACCAGTAGCTTA,sensor-assay potency score (higher = more potent),ACSM2B,-0.818
AATCTTTAAGCATCCATCGGGT,sensor-assay potency score (higher = more potent),ACSL3,-0.577
TTGGTTCGTTGAATTTTCCCTG,sensor-assay potency score (higher = more potent),ACSM2B,0.266
TTGATTTTCATTGTCTTGGAAA,sensor-assay potency score (higher = more potent),ACSM2B,-0.899
TTTCATTGTCTTGGAAACCATG,sensor-assay potency score (higher = more potent),ACSM2B,-1.14
TCCACTTGATCTCTGCTCCTGT,sensor-assay potency score (higher = more potent),ACSM5,-0.0695
ATGATCTGTACATCATAACAGG,sensor-assay potency score (higher = more potent),ACSM2A,-1.32
TTGAAGAATTGATCACATCGTC,sensor-assay potency score (higher = more potent),ACSM5,0.691
TCATGGGACAGGAACTGCGAGG,sensor-assay potency score (higher = more potent),ACSM2A,-1.14
TTGGGTACTTGTATGGGGCTGT,sensor-assay potency score (higher = more potent),ACSM2B,0.442
TGACTTCGCAATTTACTCCTTT,sensor-assay potency score (higher = more potent),ACSM5,-0.271
TTGTCTCGAAGTTTGGTTCGTT,sensor-assay potency score (higher = more potent),ACSM2B,0.313
TTAATGATATCATCTGCCCGTC,sensor-assay potency score (higher = more potent),ACSM2B,-0.544
TTCTTTACTAGTAATGATGTTG,sensor-assay potency score (higher = more potent),ACSL3,0.0529
TGACTTCACATGCTGCTGCAGC,sensor-assay potency score (higher = more potent),ACSM2B,-0.423
TACTAGTGGAAGATTCTTCAAA,sensor-assay potency score (higher = more potent),ACSL3,-0.312
TTGAAGAAACAGAAGGGCCGAG,sensor-assay potency score (higher = more potent),ACSM5,-0.0546
TTGTCTCGAAGCTTGGCTCGTT,sensor-assay potency score (higher = more potent),ACSM2A,0.119
TTGATCTCTGCTCCTGTGCCAT,sensor-assay potency score (higher = more potent),ACSM5,-0.903
TCCTGCTGTAGCAACATCCGGT,sensor-assay potency score (higher = more potent),ACSM2B,-0.567
TACTCCTTTGGATCTTTCCAGA,sensor-assay potency score (higher = more potent),ACSM5,-1.3
AGAATTGATCACATCGTCGTTT,sensor-assay potency score (higher = more potent),ACSM5,-0.999
TATCTAAAGTATCACATCCAGG,sensor-assay potency score (higher = more potent),ACSL3,-0.889
TACAGCTCCACACCAGTCTGGT,sensor-assay potency score (higher = more potent),ACSM5,-0.482
TACAGAGCCACCTTTGTCCATT,sensor-assay potency score (higher = more potent),ACSL3,-0.892
ATAACTTTGGCATCAACTCGGG,sensor-assay potency score (higher = more potent),ACSM5,-0.475
ATAACCTGTACATCATAACAGG,sensor-assay potency score (higher = more potent),ACSM2B,-1.03
TATTGTAGTCCCACACTTCGGA,sensor-assay potency score (higher = more potent),ACSL3,0.568
TTTGACATCTTTAGGGTCGAAG,sensor-assay potency score (higher = more potent),ACSM5,-1.09
ATAGCTTGGAAACTATCCCAGT,sensor-assay potency score (higher = more potent),ACTL6A,-0.733
TTAATGTAGAGAGTGCGGCTGG,sensor-assay potency score (higher = more potent),ACSM2B,0.202
TATCTTTCTTGGGTACTTGTAT,sensor-assay potency score (higher = more potent),ACSM2B,-0.285
TTGCTGTAACAACAGCATGAGT,sensor-assay potency score (higher = more potent),ADAD1,-1.53
TTTCCGTGAACAATCTCCCAAA,sensor-assay potency score (higher = more potent),ADAM19,-0.808
TTTTCCGTGAACAATCTCCCAA,sensor-assay potency score (higher = more potent),ADAM19,-0.446
TTACATAAATACATGTTTGGAT,sensor-assay potency score (higher = more potent),ADCYAP1,-0.0777
TTGACCTCTGATTTAGTCTGAG,sensor-assay potency score (higher = more potent),ADD2,0.252
TCCGTGAAGATCCCGTCCGAGT,sensor-assay potency score (higher = more potent),ADCYAP1,-1.83
TTGGATAGAACACACGAGCGAT,sensor-assay potency score (higher = more potent),ADCYAP1,-0.826
ATGTTGTCAAAGACCAGCCAGT,sensor-assay potency score (higher = more potent),ADC,-1.56
TTTGTCTCTGCCTCCTTCGCTG,sensor-assay potency score (higher = more potent),ADD2,-0.0606
TGTCCGTGAAGATCCCGTCCGA,sensor-assay potency score (higher = more potent),ADCYAP1,-0.344
TTCCTCTGGCCTGATCCCGGGG,sensor-assay potency score (higher = more potent),ADCYAP1,-1.18
TTTCTCTCCATCAAGTTCTAGT,sensor-assay potency score (higher = more potent),ADD2,-0.228
TACACGATGGTCTTGGAGGTGG,sensor-assay potency score (higher = more potent),ADC,-0.24
TTAGAGGTATCAACATCCGTGT,sensor-assay potency score (higher = more potent),ADD2,-0.242
TTGTTTCCGGTAGCGGCTGTAG,sensor-assay potency score (higher = more potent),ADCYAP1,-0.993
TGACACTCCAAACTTTAGGCTC,sensor-assay potency score (higher = more potent),ADC,-0.511
TGGGCGACATCTCTTCTCCCGG,sensor-assay potency score (higher = more potent),ADCYAP1,-1.69
TTCTTCTGCAGGATGGGGGTAG,sensor-assay potency score (higher = more potent),ADC,-0.285
TTTGTTTCCGGTAGCGGCTGTA,sensor-assay potency score (higher = more potent),ADCYAP1,-0.47
TTCCGGTAGCGGCTGTAGCTGT,sensor-assay potency score (higher = more potent),ADCYAP1,-1.35
TGCTGTGCATGATTATCCCATA,sensor-assay potency score (higher = more potent),ADCYAP1,-1.74
TCTTCCTCTGGCCTGATCCCGG,sensor-assay potency score (higher = more potent),ADCYAP1,-1.48
TTGCATACTTGAACTACAGCGA,sensor-assay potency score (higher = more potent),ADC,0.563
TTCAGTGACACTCCAAACTTTA,sensor-assay potency score (higher = more potent),ADC,-0.979
TAGCTGTCCGTGAAGATCCCGT,sensor-assay potency score (higher = more potent),ADCYAP1,-0.391
ATTTGTTTCCGGTAGCGGCTGT,sensor-assay potency score (higher = more potent),ADCYAP1,-0.122
TGGTCTTGGAGGTGGAACCATT,sensor-assay potency score (higher = more potent),ADC,-1.77
TAGCGGCTGTAGCTGTCCGTGA,sensor-assay potency score (higher = more potent),ADCYAP1,-1.1
TTCTGCAGCCATCAGCTGCCTT,sensor-assay potency score (higher = more potent),ADC,-1.15
TTTCAGTGACACTCCAAACTTT,sensor-assay potency score (higher = more potent),ADC,-0.644
TTGTCTCTGCCTCCTTCGCTGG,sensor-assay potency score (higher = more potent),ADD2,-1.43
TTGTCAAACAGGACTGAGTTGA,sensor-assay potency score (higher = more potent),ADC,-0.112
TTAACCCTTTGTTTATACCTCT,sensor-assay potency score (higher = more potent),ADCYAP1,-0.397
TACGCCTCTTCCTCTGGCCTGA,sensor-assay potency score (higher = more potent),ADCYAP1,-1.02
TTGACAGCCATTTGTTTCCGGT,sensor-assay potency score (higher = more potent),ADCYAP1,-0.424
TCGGTAGACACTGCTGATCTTG,sensor-assay potency score (higher = more potent),ADD2,-0.972
TTAAATGTAGAGATAGCTCCAT,sensor-assay potency score (higher = more potent),ADD2,0.598
TTTTCAAGCAGGTGTCTGCAGG,sensor-assay potency score (higher = more potent),ADC,-0.788
TTGATCACGGAAGCAATCTCTT,sensor-assay potency score (higher = more potent),ADC,-0.838
TAACCCTTTGTTTATACCTCTT,sensor-assay potency score (higher = more potent),ADCYAP1,-0.602
TTATCCCATAGACCAGCAGGGC,sensor-assay potency score (higher = more potent),ADCYAP1,-1.43
TTTGTTTATACCTCTTCCCTAG,sensor-assay potency score (higher = more potent),ADCYAP1,0.232
